Structures are written as SMILES. Calls of active or inactive are those of the source. The calls were made as follows: active = hit-call score of the fitted dose curve at least 0.9, where 1 is the maximum; inactive = score below 0.9.

Read-out in experiment [1]: TIMP metallopeptidase inhibitor 1 (TIMP1), TIMP1 (gene 7076)
Nature of the experiment: BSK_hDFCGF_TIMP1: BioMAP Diversity Plus: hDFCGF Assay for TIMP metallopeptidase inhibitor 1 (TIMP1) Biomarker Activity (AID 2283062). To be noted: primary human foreskin fibroblasts; actives raise or lower the signal. The essentials: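 Bidirectional curve fitting against DMSO baseline yielded this endpoint, based on ELISA detection of TIMP-1 in primary human foreskin fibroblasts exposed to compound for 24 h.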

Read-out in experiment [2]: Monokine induced gamma interferon (MIG), CXCL9 (gene 4283)
Kind of experiment: BSK_hDFCGF_MIG: BioMAP Diversity Plus: hDFCGF Assay for Monokine induced gamma interferon (MIG) Biomarker Activity (AID 2283063). To be noted: primary human foreskin fibroblasts; actives raise or lower the signal. The essentials:
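Endpoint derived by bidirectional fitting relative to DMSO; MIG quantified via ELISA in primary human foreskin fibroblasts harvested 24 h after dosing.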

Read-out in experiment [3]: Matrix Metallopeptidase 1 (MMP1), MMP1 (gene 4312)
Nature of the experiment: BSK_hDFCGF_MMP1: BioMAP Diversity Plus: hDFCGF Assay for Matrix Metallopeptidase 1 (MMP1) Biomarker Activity (AID 2283064). To be noted: primary human foreskin fibroblasts; actives raise or lower the signal. The essentials:
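MMP1 levels quantified by ELISA 24 h after dosing human dermal fibroblast cultures, with parallel SRB total-protein staining for overt cytotoxicity. Data fitted in both directions against DMSO baseline.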

Read-out in experiment [4]: Vascular cell adhesion molecule 1 (VCAM1), VCAM1 (gene 7412)
Kind of experiment: BSK_hDFCGF_VCAM1: BioMAP Diversity Plus: hDFCGF Assay for Vascular cell adhesion molecule 1 (VCAM1) Biomarker Activity (AID 2283065).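 As to AC50: VCAM-1 protein level quantified by ELISA after 24 h chemical exposure.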 To be noted: primary human foreskin fibroblasts; actives raise or lower the signal. The essentials: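 Measured after 24 h chemical treatment of primary human skin fibroblasts, VCAM-1 was detected by ELISA and concentration-response analysed in both directions versus DMSO vehicle.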

Read-out in experiment [5]: Plasminogen activator inhibitor-1 (PAI1), SERPINE1 (gene 5054)
Nature of the experiment: BSK_hDFCGF_PAI1: BioMAP Diversity Plus: hDFCGF Assay for Plasminogen activator inhibitor-1 (PAI1) Biomarker Activity (AID 2283066). To be noted: primary human foreskin fibroblasts; actives raise or lower the signal. In short, it runs like this: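 Human skin fibroblast cultures receive chemical for 24 h before PAI-1 is measured by ELISA; signal changes are fitted bidirectionally against DMSO-treated wells.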

Read-out in experiment [6]: Intercellular Adhesion Molecule 1 (ICAM1), ICAM1 (gene 3383)
Nature of the experiment: BSK_KF3CT_ICAM1: BioMAP Diversity Plus: KF3CT Assay for Intercellular Adhesion Molecule 1 (ICAM1) Biomarker Activity (AID 2283067). To be noted: primary human keratinocytes with fibroblasts; actives raise or lower the signal. The essentials: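 Bidirectional curve fitting against a DMSO baseline was applied to ICAM-1 ELISA signal from primary human skin co-cultures harvested 24 h after treatment, with SRB staining of parallel wells for overt cytotoxicity.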

Read-out in experiment [7]: Interferon-gamma inducible Protein 10 (IP10), CXCL10 (gene 3627)
Kind of experiment: BSK_KF3CT_IP10: BioMAP Diversity Plus: KF3CT Assay for Interferon-gamma inducible Protein 10 (IP10) Biomarker Activity (AID 2283068). Particulars: primary human keratinocytes with fibroblasts; actives raise or lower the signal. In short, it runs like this:
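Signal is secreted/surface IP-10 by ELISA in a human primary skin co-culture of keratinocytes and foreskin fibroblasts, taken 24 h post-dosing; DMSO served as negative control.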

Experiment [8] is described as follows: BSK_KF3CT_SRB: Viability Assessment in the BioMAP Diversity Plus: KF3CT Assay (AID 2283069).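 Also: total protein by sulforhodamine B staining as a cytotoxicity measure; read 24 h after compound addition.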 Particulars: primary human keratinocytes with fibroblasts. The essentials:
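Cytotoxicity was gauged by SRB staining (0.1% SRB, 10% TCA fixation, 560 nm) of parallel cultures at 24 h. The cells were primary human skin keratinocytes co-cultured with fibroblasts, and activity was fitted in both directions against DMSO.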

Read-out in experiment [9]: Interleukin-1 alpha (IL1a), IL1A (gene 3552)
Kind of experiment: BSK_KF3CT_IL1a: BioMAP Diversity Plus: KF3CT Assay for Interleukin-1 alpha (IL1a) Biomarker Activity (AID 2283070). To be noted: primary human keratinocytes with fibroblasts; actives raise or lower the signal. The essentials: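 IL-1a was detected by ELISA 24 h after chemical treatment of a co-culture of human skin keratinocytes and foreskin fibroblasts. Gain or loss of signal was fitted against the DMSO baseline.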

Read-out in experiment [10]: TIMP metallopeptidase inhibitor 2 (TIMP2), TIMP2 (gene 7077)
Nature of the experiment: BSK_KF3CT_TIMP2: BioMAP Diversity Plus: KF3CT Assay for TIMP metallopeptidase inhibitor 2 (TIMP2) Biomarker Activity (AID 2283071). Particulars: primary human keratinocytes with fibroblasts; actives raise or lower the signal. In short, it runs like this:
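Measurements come from ELISA detection of TIMP-2 at 24 hours in a dosed human keratinocyte and foreskin fibroblast co-culture. DMSO serves as negative control and baseline.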

Read-out in experiment [11]: Transforming growth factor beta 1 (TGFb1), TGFB1 (gene 7040)
Kind of experiment: BSK_KF3CT_TGFb1: BioMAP Diversity Plus: KF3CT Assay for Transforming growth factor beta 1 (TGFb1) Biomarker Activity (AID 2283072). Particulars: primary human keratinocytes with fibroblasts; actives raise or lower the signal. In short, it runs like this:
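TGF-b1 ELISA on a 24 h dosed co-culture of human keratinocytes and foreskin fibroblasts; cytotoxicity tracked in parallel cultures by SRB staining.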

Read-out in experiment [12]: C-C motif chemokine 2 (Homo sapiens) (UniProt P13500)
Nature of the experiment: BSK_KF3CT_MCP1: BioMAP Diversity Plus: KF3CT Assay for Monocyte Chemoattractant Protein 1 (MCP1/CCL2) Biomarker Activity (AID 2283073). To be noted: primary human keratinocytes with fibroblasts; actives raise or lower the signal. The essentials: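 Biomarker MCP-1 is measured by ELISA in primary human keratinocytes co-cultured with foreskin fibroblasts, 24 h after chemical treatment; DMSO serves as the negative control and activity baseline.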

Read-out in experiment [13]: Matrix Metallopeptidase 9 (MMP9), MMP9 (gene 4318)
Nature of the experiment: BSK_KF3CT_MMP9: BioMAP Diversity Plus: KF3CT Assay for Matrix Metallopeptidase 9 (MMP9) Biomarker Activity (AID 2283074).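 As to AC50: MMP9 protein level quantified by ELISA in the co-culture.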 Particulars: primary human keratinocytes with fibroblasts; actives raise or lower the signal. The essentials:
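MMP-9 quantified by ELISA after 24 h chemical treatment of primary human skin keratinocyte/fibroblast co-cultures; gain or loss fitted against DMSO, with parallel SRB staining (0.1% SRB, 560 nm) for overt cytotoxicity.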

Read-out in experiment [14]: CD40, CD40 (gene 958)
Kind of experiment: BSK_LPS_CD40: BioMAP Diversity Plus: LPS Assay for CD40 Biomarker Activity (AID 2283076). To be noted: primary human HUVEC with PBMC; actives raise or lower the signal. The essentials: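 Using a multiplexed primary human co-culture (umbilical vein endothelium plus PBMC), CD40 was read by ELISA 24 h after dosing, with cytotoxicity tracked by sulforhodamine B staining of parallel cultures and activity fitted bidirectionally versus DMSO.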

Read-out in experiment [15]: E-selectin (Homo sapiens) (UniProt P16581)
Nature of the experiment: BSK_LPS_Eselectin: BioMAP Diversity Plus: LPS Assay for Eselectin Biomarker Activity (AID 2283077). To be noted: primary human HUVEC with PBMC; actives raise or lower the signal. The essentials: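 Dose chemical onto LPS-driven HUVEC/PBMC co-culture; after 24 h, run ELISA for E-selectin; fit up- and down-going responses relative to DMSO control.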

Read-out in experiment [16]: Interleukin-8 (IL8), CXCL8 (gene 3576)
Kind of experiment: BSK_LPS_IL8: BioMAP Diversity Plus: LPS Assay for Interleukin-8 (IL8) Biomarker Activity (AID 2283078). To be noted: primary human HUVEC with PBMC; actives raise or lower the signal. In short, it runs like this: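 In this LPS system, chemical-treated human umbilical vein endothelium/PBMC co-cultures were harvested at 24 h for IL-8 ELISA.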

Experiment [17] in a line: BSK_LPS_SRB: Viability Assessment in the BioMAP Diversity Plus: LPS Assay (AID 2283079).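 Also: total protein by sulforhodamine B absorbance as a cytotoxicity measure; measured one day after compound addition; fitted in both directions against DMSO so loss or gain of signal counts.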 To be noted: primary human HUVEC with PBMC. The essentials:
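Cytotoxicity endpoint in human endothelial–PBMC co-culture: 24 h exposure, then SRB (0.1%) staining, 560 nm read.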

Read-out in experiment [18]: Interleukin-1 alpha (IL1a), IL1A (gene 3552)
Kind of experiment: BSK_LPS_IL1a: BioMAP Diversity Plus: LPS Assay for Interleukin-1 alpha (IL1a) Biomarker Activity (AID 2283080). To be noted: primary human HUVEC with PBMC; actives raise or lower the signal. The essentials:
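Primary human HUVEC and PBMC co-culture stimulated with LPS is dosed and harvested at 24 h. Both increases and decreases in ELISA-measured IL-1a are scored relative to DMSO.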

Read-out in experiment [19]: Monocyte Chemoattractant Protein-1 (MCP1), CCL2 (gene 6347)
Nature of the experiment: BSK_LPS_MCP1: BioMAP Diversity Plus: LPS Assay for Monocyte Chemoattractant Protein-1 (MCP1) Biomarker Activity (AID 2283081). Particulars: primary human HUVEC with PBMC; actives raise or lower the signal. In short, it runs like this:
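Values derive from bidirectional fitting against DMSO of ELISA-measured MCP-1 in a human primary endothelial and mononuclear cell co-culture, 24 h after chemical addition under LPS activation.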

Read-out in experiment [20]: urokinase plasminogen activator (uPA), PLAU (gene 5328)
Nature of the experiment: BSK_KF3CT_uPA: BioMAP Diversity Plus: KF3CT Assay for urokinase plasminogen activator (uPA) Biomarker Activity (AID 2283075). Particulars: primary human keratinocytes with fibroblasts; actives raise or lower the signal. In short, it runs like this:
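ELISA read-out of uPA 24 h after dosing human skin keratinocytes co-cultured with foreskin fibroblasts. Signal change fitted both ways relative to DMSO; sulforhodamine B on parallel cultures marks overt cytotoxicity.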

Sequence of E-selectin (Homo sapiens) (P16581 whole entry, looked up): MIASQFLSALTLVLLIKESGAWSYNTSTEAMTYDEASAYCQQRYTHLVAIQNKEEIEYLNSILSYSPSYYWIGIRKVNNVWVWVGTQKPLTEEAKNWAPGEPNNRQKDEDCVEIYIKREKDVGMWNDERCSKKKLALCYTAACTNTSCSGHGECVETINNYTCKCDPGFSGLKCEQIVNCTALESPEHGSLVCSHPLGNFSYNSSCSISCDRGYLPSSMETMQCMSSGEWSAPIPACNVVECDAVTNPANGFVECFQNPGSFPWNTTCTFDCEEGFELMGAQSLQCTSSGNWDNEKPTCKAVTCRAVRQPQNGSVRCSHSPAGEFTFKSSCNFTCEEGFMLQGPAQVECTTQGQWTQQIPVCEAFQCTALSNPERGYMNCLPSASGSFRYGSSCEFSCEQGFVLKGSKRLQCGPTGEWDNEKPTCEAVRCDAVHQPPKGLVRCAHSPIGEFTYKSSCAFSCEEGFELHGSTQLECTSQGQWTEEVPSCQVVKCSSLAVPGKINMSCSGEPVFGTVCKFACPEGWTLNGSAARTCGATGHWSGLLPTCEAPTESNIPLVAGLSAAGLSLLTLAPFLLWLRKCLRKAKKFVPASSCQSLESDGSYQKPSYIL

The AC50 is the midpoint of the concentration-response curve, whichever way the signal moves. With `Oc1ccc2c(c1)-c1ccccc1C2`, the result in experiment [1], in experiment [2], in [3], in experiment [4], in experiment [5] and in experiment [6] was inactive. For the same compound, the result in experiment [7], in [8], in experiment [9], in [10], in experiment [11] and in experiment [12] was inactive. Besides, the outcome in experiment [13], in experiment [15], in experiment [16], in experiment [18] and in experiment [19] was inactive. For the same compound, the AC50 in experiment [14] and in experiment [17] was 20 µM (active) each time.

On to `Cc1ccc(O)cc1`, for which the outcome in experiment [1], in [2], in experiment [3], in experiment [4], in experiment [5] and in experiment [6] was inactive. Further, the outcome in [7], in [8], in experiment [9], in experiment [10], in experiment [11] and in experiment [12] was inactive. The result in [13], in experiment [14], in experiment [15], in experiment [16], in experiment [17] and in [18] was inactive. Also, the result in experiment [19] was inactive.

In the case of `COC(=O)c1ccccc1O`, the result in experiment [1], in [2], in [3], in experiment [4], in [5] and in [6] was inactive. The outcome in experiment [7], in experiment [8], in experiment [9], in experiment [10], in experiment [11] and in experiment [12] was inactive. The result in [13], in experiment [14], in experiment [15], in [16], in experiment [17] and in [18] was inactive. In addition, the outcome in [19] was inactive.

Regarding `CCN(C(=O)c1cc(C)cc(OC[C@H](C)Nc2ccncc2)c1)C(C)C`, the outcome in experiment [1], in [2], in [3], in experiment [4], in experiment [5] and in experiment [6] was inactive. In addition, the result in experiment [7], in experiment [8], in experiment [9], in experiment [10], in [11] and in experiment [13] was inactive. For the same compound, the outcome in experiment [14], in [15], in experiment [16], in experiment [17], in experiment [18] and in experiment [19] was inactive. Besides, in experiment [20], the AC50 was 13.5 µM (active).

As to `COc1cccc(-c2ccc(/C=C\CN3CCCCCC3)cc2Cl)c1`, the AC50 was 29.1 µM (active) in [1]; 34.5 µM (active) in experiment [2]; 34.4 µM (active) in experiment [3]; 30.5 µM (active) in experiment [4]; 25.3 µM (active) in [5]; 28.4 µM (active) in experiment [6]. The AC50 in experiment [7] is 29.7 µM (active); in [8] it was 30.6 µM (active); in experiment [9] it was 29 µM (active); in [10], 33.2 µM (active); in experiment [11] it was 33.3 µM (active); in experiment [12] it was 28.5 µM (active). Moreover, the AC50 in experiment [13] is 28 µM (active); in experiment [14], 28.6 µM (active); in experiment [17], 26.8 µM (active); in [18] it was 28.4 µM (active). Also, the result in experiment [15], in [16] and in experiment [19] was inactive.

The values are drawn from PubChem BioAssay (EPA / NIEHS).
